The campaign covered roughly 1,300 compounds. About 25 (2%) were called active. How the calls were made is not given here. This excerpt belongs to a sample that is enriched for actives.
Biological target: Estrogen receptor (Homo sapiens) (UniProt P03372)
Test: ERα coactivator peptide binding inhibitors, primary screen, biochemical, LOPAC library, TR-FRET (AID 694);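 further: receptor was agonist-bound with estradiol present during the assay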
Conditions: TR-FRET ERalpha-coactivator peptide binding, stronger effect = higher value

Estrogen receptor (Homo sapiens), sequence (P03372 whole entry, looked up): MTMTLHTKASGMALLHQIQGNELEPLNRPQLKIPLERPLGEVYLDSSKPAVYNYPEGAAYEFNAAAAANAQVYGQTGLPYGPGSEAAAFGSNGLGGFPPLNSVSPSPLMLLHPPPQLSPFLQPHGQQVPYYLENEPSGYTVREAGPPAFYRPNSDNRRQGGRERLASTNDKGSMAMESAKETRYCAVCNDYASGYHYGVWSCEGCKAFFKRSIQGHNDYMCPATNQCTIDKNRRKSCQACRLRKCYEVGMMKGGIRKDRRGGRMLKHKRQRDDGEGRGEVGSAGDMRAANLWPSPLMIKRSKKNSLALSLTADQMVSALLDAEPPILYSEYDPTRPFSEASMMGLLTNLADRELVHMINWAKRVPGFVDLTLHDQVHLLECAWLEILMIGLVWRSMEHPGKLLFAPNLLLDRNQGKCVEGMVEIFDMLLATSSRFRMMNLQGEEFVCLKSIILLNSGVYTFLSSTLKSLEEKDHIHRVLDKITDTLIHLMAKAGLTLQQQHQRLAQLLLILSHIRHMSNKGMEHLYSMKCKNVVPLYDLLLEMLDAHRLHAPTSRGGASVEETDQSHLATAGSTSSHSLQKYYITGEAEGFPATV

Compound	inhibition (at 45 µM)	inhibition (inhibition, at 15 µM) [%]
CCCCCCCCCCCCC/C=C/C(O)C(N)CO (stereo unspecified)	17.6% (inactive)	-17.3
CC(=O)NCCc1c[nH]c2ccc(O)cc12	-5.1% (inactive)	4.29
N[C@@H](CCC(=O)N[C@H](CSN=O)C(=O)NCC(=O)O)C(=O)O	1.19% (inactive)	3.44
COc1cccc(OC)c1OCCNCC1COc2ccccc2O1 (stereo unspecified)	52.7% (inactive)	-0.05
COc1ccc2[nH]c(I)c(CCNC(C)=O)c2c1	-2.05% (inactive)	-4.11
OCCN1CCN(CC/C=C2/c3ccccc3Sc3ccc(C(F)(F)F)cc32)CC1	3.87% (inactive)	3.25
Brc1ccc([C@H]2CN3CCSC3=N2)cc1	-14.5% (inactive)	-5.52
CC(C)(C)c1ccc(S(=O)(=O)/C=C/C#N)cc1	-4.31% (inactive)	-2.91
COc1ccccc1N1CCN(CCCNc2c(C)c(=O)n(C)c(=O)n2C)CC1	-0.24% (inactive)	1.69
CC[N+](C)(C)Cc1ccccc1Br	-6.37% (inactive)	-2.6
CCN1CCc2nc(N)oc2CC1	-3.72% (inactive)	-5.11
CCCc1c(OCCCOc2ccc(OCC(=O)O)cc2)ccc(C(C)=O)c1O	-1.06% (inactive)	5.6
CN1C(C)(C)CCCC1(C)C	-1.09% (inactive)	-2.02
CCCn1c(=O)c2c(ncn2C)n(CCC)c1=O	5.51% (inactive)	-1.66
Nc1ccc(N2C(=O)c3ccccc3C2=O)c(Cl)c1	-4.66% (inactive)	-3.36
COc1ccccc1CNCCCCCCNCCCCCCCCNCCCCCCNCc1ccccc1OC	10.9% (inactive)	6.92
NC(C(=O)N[C@@H]1C(=O)N2C(C(=O)O)=C(Cl)CS[C@H]12)c1ccccc1 (stereo partly specified)	-11.2% (inactive)	-2.54
Cn1c(=O)c2[nH]c(C3CCCC3)nc2n(C)c1=O	1.28% (inactive)	-1.01
CCCCCCCCCCC/C=C\C(C)(C)/C=C\CCCC(=O)O	33.3% (inactive)	17.4
CN(C)CCCO[C@@H]1[C@H]2OC(C)(C)O[C@H]2O[C@@H]1C(O)CO (stereo partly specified)	6.83% (inactive)	-5.23
CC(CCc1ccccc1)NCC(O)c1ccc(O)c(C(N)=O)c1 (stereo unspecified)	5.4% (inactive)	3.9
NC(CCCP(=O)(O)O)C(=O)O (stereo unspecified)	-8.81% (inactive)	-3.89

Compound	inhibition (at 45 µM)	inhibition (inhibition, at 15 µM) [%]
O=C(Nc1cc(C(=O)Nc2ccc(S(=O)(=O)O)cc2S(=O)(=O)O)cc(C(=O)Nc2ccc(S(=O)(=O)O)cc2S(=O)(=O)O)c1)Nc1cc(C(=O)Nc2ccc(S(=O)(=O)O)cc2S(=O)(=O)O)cc(C(=O)Nc2ccc(S(=O)(=O)O)cc2S(=O)(=O)O)c1	22.9% (inactive)	17.2
C[N+](C)(C)CCC(=O)c1cccc2ccccc12	4.57% (inactive)	3.36
Oc1ccc(O)cc1	0.27% (inactive)	-2.06
NC(N)=NC(N)=Nc1cccc(Cl)c1	-5.64% (inactive)	-4.32
CCCn1c(=O)c2[nH]c(-c3ccc(OCC(=O)Nc4ccc(C#N)cc4)cc3)nc2n(CCC)c1=O	46.8% (inactive)	8.2
NCCSSCCN	-10.9% (inactive)	-6.09
CCCCCN(CCCCC)C(=O)C(CCC(=O)O)NC(=O)c1ccc(Cl)c(Cl)c1 (stereo unspecified)	0.49% (inactive)	8.19
C=CCN1CCc2c(cc(O)c(O)c2Br)[C@@H](c2ccccc2)C1	2.69% (inactive)	6.75
C=CCN1CCc2c(cc(O)c(O)c2Cl)C(c2ccccc2)C1 (stereo unspecified)	-1.29% (inactive)	-1.34
CCCCCCCCCCCCCCSCC(=O)O	97.7% [fluorescence artefact?] (active)	66.6
CC1=C(C(=O)O)N2C(=O)[C@@H](NC(=O)C(N)c3ccccc3)[C@H]2SC1 (stereo partly specified)	-5% (inactive)	-4.71
COc1cc(/C=C(\C#N)C(=O)c2ccc(O)c(O)c2)cc(I)c1O	28.7% (inactive)	13.7
CN(C)CCN(Cc1cccs1)c1ccccn1	0.3% (inactive)	3.28
NS(=O)(=O)c1cc2c(cc1Cl)NC=NS2(=O)=O	-2.72% (inactive)	1.82
NCCCCNS(=O)(=O)c1cccc2c(Cl)cccc12	-24.3% (inactive)	2.07
NC(N)=N[C@@H](CCC(=O)O)C(=O)O	-1.09% (inactive)	5.9
CCN1/C(=C/C(C)=O)Sc2ccc(OC)cc21	0.62% (inactive)	-1.25
CN1CCN(c2nc3cc(C(F)(F)F)ccc3n3cccc23)CC1	-8.98% (inactive)	-4.03
Cc1cccc(C)c1OCC(N)C(C)C (stereo unspecified)	-0.93% (inactive)	-1.42
CC(=O)N[C@@H](CS)C(=O)O	-7.68% (inactive)	-8.08
CC(CCc1ccc(O)cc1)NCCc1ccc(O)c(O)c1 (stereo unspecified)	-5.5% (inactive)	1.1

Reference: PubChem BioAssay AID694 (Emory University Molecular Libraries Screening Center, 2007)
